AI-2 QS modul: modulators of Vibrio harveyi AI-2 quorum sensing system. Vibrio harveyi JMH597 AI-2 luminescence/OD600 ratio, 9 h; stronger effect = lower value; strain lacks LuxN and CqsS sensors; 0 = neutral-control median. AID 2094. activity change, % at 7.5 µM. 300,000 tested, 0.4% active; in the data active = activity change below about -75%, passing the limit was not always enough;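 also: luminescence divided by OD600 gain over 9 h not by final OD600 alone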
NR3A LBD binder: modulators (binders) of human NR3A ligand-binding domain; AID 1259313; 340,000 tested, 2.5% active; Tm shift relative to glycine control, % at 25 µM; NR3A LBD differential scanning fluorimetry, Tm shift; 0% = protein alone, 100% = glycine-bound protein;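 active = melting temperature shift of at least 10% of the positive control shift, at one fixed dose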
H9c2 protect: modulators protecting cardiomyocytes from myocardial damage | protection from H2O2 cell death, % at 20 µM | 360,000 tested, 0.63% active | AID 588492 | H9c2 cardiomyocytes, H2O2 injury protection, ATPLite, 2 h;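 active = compounds giving at least 50% protection of heart cells from peroxide-induced death in the single-dose screen, raw or plate-pattern-corrected value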;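 also: 0% = DMSO wells with peroxide and 100% = DMSO wells without peroxide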
SUMO Mot1 rescue: inhibitors of SUMOylation pathway: yeast Mot1-301 growth rescue; S. cerevisiae Mot1-301 growth rescue, ATP luminescence, 38.5C; percent above DMSO median, 100 means doubled; growth rescue, % at 18.8 µM; 320,000 tested, 1% active; AID 2716;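 active = every valid replicate shows activation above 250% relative to neutral control wells; inactive = the rest, any valid replicate at or below 250%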;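 also: OY570 slx delta 5 strain wells were the positive control but not used for scaling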
NTR1 agonist: agonists of human neurotensin receptor NTR1 | NTR1-U2OS beta-arrestin-GFP spot imaging, agonist mode | 330,000 tested, 0.17% active | P30989 | activation, % at 20 µM;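 active = activation at or above 40% of the spot to cytoplasm intensity ratio, with at least 20 cells analyzed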;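 also: 0% = DMSO without peptide and 100% = 100 nM NTR1 peptide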
Target sequence (P30989 whole entry, looked up): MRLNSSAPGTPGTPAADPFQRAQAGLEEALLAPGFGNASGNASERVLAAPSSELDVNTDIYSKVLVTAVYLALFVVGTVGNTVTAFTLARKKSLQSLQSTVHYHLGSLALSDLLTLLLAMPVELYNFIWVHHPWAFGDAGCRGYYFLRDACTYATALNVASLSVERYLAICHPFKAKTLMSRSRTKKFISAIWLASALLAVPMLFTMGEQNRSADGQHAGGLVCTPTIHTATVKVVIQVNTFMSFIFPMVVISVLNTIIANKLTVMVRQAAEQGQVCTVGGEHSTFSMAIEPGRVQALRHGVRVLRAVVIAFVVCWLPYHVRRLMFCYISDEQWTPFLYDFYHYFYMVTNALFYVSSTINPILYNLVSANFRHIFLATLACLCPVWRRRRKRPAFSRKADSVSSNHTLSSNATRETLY
AHR act: activates the human aryl hydrocarbon receptor | 320,000 tested, 2.5% active | P35869 | AHR-responsive luciferase reporter cells, luminescence | AID 2796 | activation, % at 5 µM; in the data active = activation above about 47%;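 also: 0% = vehicle wells and 100% = reference agonist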
* marks the source's active call; other numbers are inactive results; · = not tested or not shown. An excerpt weighted towards active compounds, which were near 6.2% of everything screened.

SMILES	AI-2 QS modul	NR3A LBD binder	H9c2 protect	SUMO Mot1 rescue	NTR1 agonist	AHR act
O=C(O)c1cccc(N/N=C(\N=Nc2ccccc2)c2ccccc2)c1	36.4	-12.0	-4.4	193.0	2.9	2.7
COc1cc(OC)c(N2CC(C(=O)Nc3cccc(C(=O)NC4CC4)c3)CC2=O)cc1Cl (stereo not given)	·	2.1	5.6	·	-0.5	·
COc1cccc(/C=C/C(=O)c2ccc(NS(=O)(=O)c3ccc(C)cc3)cc2)c1	18.3	18.5*	-12.2	8.9	10.7	21.2
COc1cc(/C=N\NC(=O)C2COc3ccccc3O2)cc(OC)c1O (stereo not given)	2.2	0.6	-0.8	19.8	0.4	4.0
O=C(COc1ccc(S(=O)(=O)NCc2ccccc2)cc1Cl)NCc1ccncc1	7.7	-0.3	-1.8	0.2	1.0	3.8
Nc1[nH]n2c(=O)cc(-c3ccccc3)nc2c1N=Nc1ccccc1	14.8	15.8*	15.0	-15.8	0.9	3.0
Cc1cc(C(=O)OC(C)C(=O)NC2CCCCC2C)c2ccccc2n1 (stereo not given)	·	·	1.8	·	·	·
O=C(OCc1cc(=O)n2ccsc2n1)c1ccccc1O	·	-0.3	34.3	-3.9	0.1	-0.3
Cc1cccc2sc(NC(=O)CNS(=O)(=O)c3ccc(Br)s3)nc12	·	10.7*	-3.2	11.5	4.8	17.9
O=C(Nc1ccccc1)c1cc(N2CCOCC2)nc2ccccc12	5.3	-0.1	3.2	1.7	-0.2	58.3*
CC(=O)Nc1ccc(S(=O)(=O)Nc2nc3ccccc3nc2Cl)cc1	13.6	37.7*	-2.4	-14.4	-0.5	2.5
CCOc1ccccc1NC(=O)NCc1cccnc1	-1.6	-5.5	7.0	·	-0.3	83.7*
Cc1ccc(S(=O)(=O)N(CC(=O)NCCSc2ccccn2)c2ccccc2F)cc1	15.3	1.5	-2.5	193.8	1.2	-0.1
O=C(Nc1nccs1)c1cc(-c2ccccc2)nn1-c1ccccc1	6.7	11.5*	-0.2	-9.4	3.4	23.0
Cc1ccccc1C(=O)NC(=S)Nc1sc2c(c1C#N)CCC(C)C2 (stereo not given)	-5.4	13.7*	-7.5	-19.1	8.3	3.3
CC(C)(C)OC(=O)NCCCCCNC(=O)c1[nH]cnc1C(=O)Nc1cc(Br)ccc1F	·	·	63.9*	·	·	·
O=C(Nc1cccc(NC(=O)c2cccc(F)c2)n1)c1cccc(F)c1	-5.2	11.5*	-3.8	125.7	-0.2	3.8
COc1ccc(-c2ccc3c(c2)C2CC3CCN2S(=O)(=O)c2ccccc2C)cc1 (stereo not given)	·	-1.1	-34.2	·	·	·
Fc1cccc(F)c1[B-](F)(F)F	·	-0.5	-2.1	·	·	·
Cc1cccc2sc(NC(=O)Cn3c(C)csc3=O)nc12	·	-1.6	0.5	·	0.3	·
CC1CCCCC1NS(=O)(=O)CCNC(=O)c1ccc2c(c1)OCO2 (stereo not given)	12.2	0.3	-1.1	·	-1.2	4.8
COC(=O)c1ccccc1NCc1cc(=O)oc2cc(O)c(O)cc12	10.2	-6.1	67.2*	-10.0	3.8	0.1
Cc1ccc(C(=O)CSc2nsc(C)c2C#N)cc1	7.2	14.7*	-13.0	2.4	-0.3	-5.2
C/C(=N/NC(=O)c1ccc(Br)o1)c1cccc(NC(=O)c2ccc(C)o2)c1	10.9	-8.8	18.2	4.3	1.5	51.4*
O=C(CCN1C(=O)/C(=C/c2cccs2)SC1=S)Nc1ccc(O)cc1	10.3	21.7*	-11.6	-4.9	4.8	1.4
SMILES	AI-2 QS modul	NR3A LBD binder	H9c2 protect	SUMO Mot1 rescue	NTR1 agonist	AHR act
COc1ccc(S(=O)(=O)Nc2noc3ccccc23)cc1OC	52.0	-1.5	3.1	-9.1	1.0	-0.9
O=C1C(Cc2ccccc2)Nc2ncnc(N3CCN(c4ccccc4)CC3)c2N1Cc1ccc(Cl)cc1 (stereo not given)	14.8	-2.6	-6.7	-0.7	5.5	1.9
C=C1C(=O)C2=CC1CCC(=O)C1(C)CCC(OC(C)=O)C(C)(C)C1CC2O (stereo not given)	·	6.4	-16.9	·	·	·
COc1cc([N+](=O)[O-])cc(/C=N/NC(=O)CC#N)c1O	3.2	·	·	·	·	·
CCn1nc(C)c(CN2CCC(n3nccc3NC(=O)Cc3ccccc3)CC2)c1C	3.4	14.1*	0.6	-5.0	-0.6	1.6
CCCc1cc(=O)n2[nH]c(-c3ccccc3)cc2n1	14.9	-0.9	-6.9	6.5	-2.1	71.9*
COc1cc(NC(=O)c2ccc(NS(=O)(=O)c3c(C)noc3C)cc2)cc(OC)c1	52.7	19.1*	-8.7	-6.2	-1.3	6.8
COc1ccc(C(=O)Nc2nc(-c3ccccn3)cs2)cc1S(=O)(=O)N1CCOCC1	·	-5.3	54.4*	-1.0	4.1	11.8
CCc1ccc2oc(-c3cc(N)ccc3Cl)nc2c1	-1.3	-3.1	-26.8	142.7	1.8	49.3*
c1ccc(COc2ncnc3c2ncn3CCCNCc2ccc3c(c2)OCO3)cc1	·	-0.5	6.1	·	·	·
CC1CCCCN1C(=O)c1ccc(Br)o1 (stereo not given)	3.1	-1.7	5.2	-15.3	-0.7	-1.0
CCN(CCNC(=O)Nc1ccc(Cl)cc1)c1ccccc1	-3.9	22.3*	-31.3	210.3	2.9	36.3
COc1cccc(C(C)(O)c2nc(-c3cccc4cccnc34)cs2)c1 (stereo not given)	·	·	0.0	·	·	·
Oc1c(N=Nc2nn[nH]n2)ccc2ccccc12	·	·	-14.7	·	·	·
O=C(N/N=C/c1ccc([N+](=O)[O-])o1)c1cn(-c2ccccc2)nc1-c1ccccc1	39.0	13.4*	17.7	-9.3	12.5	21.0
Cc1ccc(CSc2ccc(-c3cccs3)nn2)cc1	18.1	14.1*	-6.7	·	0.3	6.3
CC(=O)Nc1ccc(S(=O)(=O)Nc2ccc(C(=O)NCC(=O)O)cc2)cc1	19.5	1.8	8.2	348.9*	-0.3	1.2
Oc1ccc2ccccc2c1CNc1ccc(Br)cn1	2.1	24.8*	-8.8	20.3	4.6	13.8
O=c1c2c(-c3cccs3)csc2ncn1-c1ccc(Br)cc1	22.1	-2.5	13.9	-1.8	4.7	64.8*
COc1ccc(S(=O)(=O)N(CCCN2CCOCC2)Cc2cccc(OC)c2OC)cc1	17.4	2.2	3.7	-5.9	2.0	7.4
CCN(CC)Cc1c(C(=O)N/N=C/c2cccc(OCc3cccc(Cl)c3)c2)nnn1-c1nonc1N	21.9	12.5*	-17.1	3.7	10.3	2.3
O=c1[nH]c(N2CCOCC2)cc2ccccc12	1.0	-2.4	56.4*	5.6	0.0	4.0
CCCCN(C=O)c1c(CC)nc2ccc(C(=O)N3CCCCC3)cn12	·	·	-0.8	·	·	·
c1ccc2c(c1)Nc1cc3ccccc3cc1S2	0.8	1.1	-2.8	-14.4	0.7	59.7*

Source: PubChem BioAssay
